Screening results from PubChem BioAssay.
The list is not random: actives were taken first. Their share in the collection is about 32%.
CYP2C9 activ – increases human cytochrome P450 2C9 activity. activation factor at 5 µM. P11712. recombinant CYP2C9, luciferin-H conversion, luminescence; stronger effect = higher value; factor 1 = untreated enzyme, 0 = blocked. 96,000 compounds, 1.4% hits. AID 1024;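 active = activation factor of 2 or more for CYP2C9 at a 5 µM dose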;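 also: 0 = sulfaphenazole-blocked wells and 1 = vehicle-only wells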
CYP2C19 inh – human CYP2C19 inhibition | P33261 | CYP2C19 Supersomes, luciferin-H EGE luminescence, 30 min | inhibition, % at 5 µM | 96,000 compounds, 21% hits;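 active = CYP2C19 inhibition above a set limit at 5 µM in the primary screen, cut at about 50% in these data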;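 also: plate controls were negative control wells for no effect and 2.5 mM tranylcypromine positive control for full effect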
Target sequence (P33261 whole entry, looked up): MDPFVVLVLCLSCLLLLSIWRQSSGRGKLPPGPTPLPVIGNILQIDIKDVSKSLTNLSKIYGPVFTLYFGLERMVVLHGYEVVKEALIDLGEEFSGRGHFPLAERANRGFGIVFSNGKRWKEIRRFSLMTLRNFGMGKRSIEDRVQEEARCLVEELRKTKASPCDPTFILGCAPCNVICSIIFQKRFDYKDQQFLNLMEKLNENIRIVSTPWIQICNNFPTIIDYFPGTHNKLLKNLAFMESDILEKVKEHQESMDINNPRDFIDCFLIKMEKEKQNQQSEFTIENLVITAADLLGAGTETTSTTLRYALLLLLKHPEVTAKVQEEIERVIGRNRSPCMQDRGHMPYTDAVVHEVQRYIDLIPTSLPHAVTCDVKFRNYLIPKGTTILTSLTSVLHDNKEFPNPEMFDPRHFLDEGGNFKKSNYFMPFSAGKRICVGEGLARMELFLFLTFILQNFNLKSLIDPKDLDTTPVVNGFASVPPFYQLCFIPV
PostGolgi ctrl – inhibits growth of the yeast control strain; 98,000 compounds, 5% hits; inhibition, % at 10 µM; efflux-deficient yeast background strain, growth absorbance A615, 16 h
PostGolgi yeast – growth inhibition of a yeast mutant, post-Golgi transport screen | post-Golgi transport phenotypic cell assay | inhibition, % at 10 µM | 98,000 compounds, 0.9% hits | AID 739;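 also: yeast cells grown in 1536-well plates; yeast grown about 18 h at 30C before absorbance read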
CYP2C9 inh – inhibitors of human CYP2C9 | 96,000 compounds, 20% hits | CYP2C9 Supersomes, luciferin-H conversion, luminescence | inhibition, % at 5 µM | P11712;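 active = blocking of liver enzyme CYP2C9 beyond about 50% at 5 µM, limit read from the data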
CYP2C19 act – activators of human cytochrome P450 2C19; P33261; recombinant CYP2C19, luciferin-H EGE luminescence; stronger effect = higher value; 0 = fully inhibited enzyme, 1 = untreated enzyme; activation factor at 5 µM; 96,000 tested, under 10 active;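 active = activation factor of at least 2 at 5 µM in the primary screen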;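 also: 0 = wells with 2.5 mM tranylcypromine and 1 = vehicle-only wells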
An asterisk follows results filed as active; . = no result given. Rule as the data show it, unless noted: active = inhibition above about 30%; inactive = the rest.

SMILES	CYP2C9 activ	CYP2C19 inh	PostGolgi ctrl	PostGolgi yeast	CYP2C9 inh	CYP2C19 act
COc1ccc(S(=O)(=O)NCc2ccc3c(c2)cc(C)n3C)cc1	0.8	75.8*	4.1	-5.0	17.7	0.2
CCc1ccc(N2C(=O)C3ON(c4ccccc4)C(c4ccco4)C3C2=O)cc1 (stereo not given)	0.7	8.5	22.7	8.2	31.1	0.9
Brc1ccccc1CN1CCC(N2CCCCC2)CC1	1.1	5.0	2.1	25.7	-6.1	0.9
COc1cc(-n2nnnc2SCC(=O)N2CCN(c3ccc(F)cc3)CC2)c(OC)cc1Cl	0.9	-11.9	37.8*	3.6	7.8	1.1
CCOP(=O)(c1ccc(N(C)C)cc1)C(O)c1ccccc1 (stereo not given)	1	33.7	-0.6	0.0	3.9	0.7
O=C(COc1ccc(S(=O)(=O)NC2CCCCC2)cc1Cl)Nc1ccc2c(c1)OCO2	0.1	49.8	42.6*	-1.6	87.1*	0.5
Cc1occc1C(=O)NNC(=S)Nc1ccccc1	0.8	45.0	1.3	-5.6	17.7	0.6
O=C(c1ccccc1)C(CCC(CN1CCOCC1)C(=O)c1ccccc1)CN1CCOCC1 (stereo not given)	0.7	69.2*	41.1*	-1.1	32.2	0.3
COc1ccc(CC(=O)N2CCN(c3ccc(C4=NNC(=O)CC4C)cc3)CC2)cc1 (stereo not given)	0.9	6.4	16.9	-2.7	6.1	0.9
COc1ccc(-n2ccnc2SCC(=O)Nc2ccc(OC)cc2OC)cc1	0.7	91.6*	10.5	4.7	27.3	0.1
CC1=C(C(=O)Nc2ccccc2)C(c2ccco2)C(C#N)=C(SCC(=O)Nc2cccc(C)c2C)N1 (stereo not given)	0.3	72.1*	-1.1	-5.4	72.2*	0.3
O=C(NCN1CCc2ccccc2C1)c1cnccn1	1.2	-1.6	-2.5	-5.3	-19.8	1
O=C(Nc1ccccc1-c1nnn(CC(=O)N2CCCc3ccccc32)n1)c1ccco1	0.1	54.4*	8.7	26.6	89.8*	0.5
O=C(NC1CCCCNC1=O)c1ccc(Cl)cc1 (stereo not given)	0.5	-13.6	3.8	4.8	52.1*	1.1
CCCOc1cccc(C(=O)N(Cc2cccs2)C2CCS(=O)(=O)C2)c1 (stereo not given)	0.9	25.4	5.3	-3.7	7.6	0.7
CCCCCCCOc1ccc(OC(=O)c2cccnc2)cc1	0.2	66.0*	12.5	-0.7	76.8*	0.3
COC(=O)C1CCN(C(=O)c2ccccc2Oc2ccccc2)CC1	0.4	78.7*	11.6	11.8	55.2*	0.2
O=c1c2[nH]c3ccccc3c2ncn1Cc1ccncc1	0.5	37.7	9.6	-4.3	45.3	0.6
O=C(Cn1nnc(-c2ccncc2)n1)NCCc1ccccc1	0.3	72.6*	-13.4	-7.8	72.1*	0.3
CC(C)(C)NC(=O)CSc1ncnc2c1nnn2Cc1ccccc1Cl	1.1	29.4	21.5	0.0	-7.3	0.7
O=C(CSc1ncnc2c1cnn2-c1ccccc1)Nc1ccc2c(c1)OCO2	0.4	27.5	-0.4	0.3	63.4*	0.7
Clc1cccc(Cl)c1COc1ccccn1	0.6	51.5*	14.4	2.4	37.3	0.5
COc1ccc(N2CCN(C(=O)Cn3nnc(-c4cccs4)n3)CC2)cc1	1.1	-5.0	-1.1	7.7	-7.1	1.1
Cn1ccnc1SCC(=O)Nc1cccc(C(F)(F)F)c1	1.5	87.1*	-1.9	-1.7	-51.9	0.1
CC1CCc2nn(CC(=O)Nc3c(F)cc(F)cc3Br)cc2C1 (stereo not given)	0.4	43.1	9.0	4.9	62.2*	0.6
SMILES	CYP2C9 activ	CYP2C19 inh	PostGolgi ctrl	PostGolgi yeast	CYP2C9 inh	CYP2C19 act
CCCCC1(C)Cc2ccccc2C(=S)N1 (stereo not given)	0.9	30.3	-0.3	-3.2	6.9	0.7
COc1ccccc1N1CCN(S(=O)(=O)c2cccs2)CC1	0.2	28.1	7.8	4.0	82.7*	0.7
Cn1ccnc1SCC(=O)Nc1ccc(Oc2ccccc2)cc1	0.3	88.2*	0.3	-5.5	71.4*	0.1
CCn1cc([N+](=O)[O-])c(C(=O)Nc2ccc3c(c2)OCCO3)n1	1	48.9	33.4*	-10.4	4.3	0.5
COC(=O)c1nn(-c2ccccc2)c(=O)cc1Oc1ccc(Cl)cc1	0.9	24.5	-1.9	-5.8	7.8	0.8
C=C(C)COc1ccc(-c2n[nH]c(C)c2-c2ccc(Br)cc2)c(O)c1	0.4	11.1	18.1	6.2	56.7*	0.9
COc1ccnc(Oc2ccccc2)c1C#N	1.1	-5.6	-3.7	6.9	-5.3	1.1
CCOC(=O)c1nnn(-c2nn3nnnc3c3ccccc23)c1C	0.4	-11.0	-2.7	4.9	55.2*	1.1
Cc1cccc(NC(=O)CCS(=O)(=O)c2cccc3nsnc23)c1C	1.1	8.8	15.8	-11.9	-12.5	0.9
COc1ccccc1-n1cnnc1SCC(=O)c1ccc[nH]1	0.6	58.7*	3.4	-21.2	41.4	0.4
O=C1CCCC(O)=C1C1C2=C(CCCC2=O)Oc2ccccc21 (stereo not given)	0.8	9.2	3.0	-0.5	19.8	0.9
CCOc1cc2c(C#N)c(N3CCCCC3)nc(N)c2c(N)n1	0.1	62.1*	7.0	2.0	90.5*	0.4
O=C(NCCN1CCOCC1)c1ccc(F)cc1	1.2	9.2	2.6	19.2	-19.5	0.9
CC(=O)OCN(C#N)c1nc(N(C)C)nc(N(C)C)n1	1.9	26.1	10.4	19.2	-86.7	0.7
Cn1c(NC(=O)c2ccccc2)c(-c2ccccn2)c(=O)c2ccccc21	0.7	-10.6	-1.8	7.6	27.7	1.1
Cc1cc2cc(CCNC(=O)c3ccc(Br)o3)c(=O)[nH]c2cc1C	0.6	43.1	101.7*	4.1	43.4	0.6
c1ccc(N2CCN(c3nc(-c4ccccn4)nc4ccccc34)CC2)cc1	0.4	32.1	17.2	2.7	59.3*	0.7
CC1(C)Cc2c(c(-c3ccccc3)[nH]c(=O)c2C#N)CO1	1.1	55.0*	5.1	-6.8	-8.4	0.4
CCN(C(=O)C1CCCCC1)c1nnc(-c2cccnc2)s1	0.6	39.8	-3.8	0.0	40.2	0.6
Cc1cc(SCCOc2ccc(Br)cc2)nc(N)n1	0.5	32.3	17.1	-2.4	53.9*	0.7
CCCOc1ccc(Br)cc1/C=N/O	0.7	34.1	27.7	2.4	26.4	0.7
OC(CNCc1ccco1)COc1ccccc1 (stereo not given)	1.1	38.0	13.0	20.4	-13.5	0.6
COc1ccc(S(=O)(=O)N2CCN(C(=O)[C@@H]3CCC(=O)N3C3OC(=O)c4ccccc43)CC2)cc1 (stereo not given in full)	0.9	5.1	6.7	0.0	7.2	0.9
CC1(C)Cc2c(C#N)c(N3CCOCC3)nc(-c3ccccc3)c2CO1	.	.	25.2	-3.1	.	.
COc1ccc(OC)c2c(C)cc(N3CCCN(C)CC3)nc12	1.2	12.4	6.3	-0.8	-17.3	0.9
O=C(Cn1nnc(-c2ccc(Cl)cc2)n1)NC1CC2CCC1C2 (stereo not given)	0.7	37.8	15.2	36.6*	30.2	0.6
